Test results reported in PubChem BioAssay.
Activity calls are given as the source filed them.

Key:
[1] = tested on: Plasmodium falciparum Sir2 (PF13_0152, Sir2A); experiment: pfSir2 binders on small-molecule microarrays, primary screen, biochemical, small-molecule microarray, 635 nm fluorescence (AID 1098); details: small-molecule microarray binding, fluorescence 635 nm; higher = more signal;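 note: score merges spot fluorescence intensity with its signal-to-noise ratio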
[2] = small-molecule microarray binders of probe aDKK1, primary screen, biochemical, biotinylated probe, 635/667 nm fluorescence (AID 1099); details: higher = more signal;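 note: score merges 667nm spot fluorescence with signal to noise across triplicate slides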
[3] = small-molecule microarray binders of probe aCHRDL2, primary screen, biochemical, biotinylated probe, 635/667 nm fluorescence (AID 1100); details: higher = more signal
[4] = splicing luciferase reporter signal modulators, primary screen, spliceosome inhibition project, cell-based, HEK293, splice +/- reporter (AID 1101); details: luminescence, 24 h, higher = more signal, called active from +8 up or from −8 down;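 note: HEK293 cells carrying a splicing-competent luciferase reporter gene; test concentration not given here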
[5] = molecular target: Fibroblast growth factor 10 (Homo sapiens) (UniProt O15520); experiment: FGF10 binders on small-molecule microarrays, primary screen, biochemical, small-molecule microarray, 635 nm fluorescence (AID 1102); details: FGF10 binding, fluorescence 635 nm, higher = more signal
Chain of Fibroblast growth factor 10 (Homo sapiens) (O15520 whole entry, looked up): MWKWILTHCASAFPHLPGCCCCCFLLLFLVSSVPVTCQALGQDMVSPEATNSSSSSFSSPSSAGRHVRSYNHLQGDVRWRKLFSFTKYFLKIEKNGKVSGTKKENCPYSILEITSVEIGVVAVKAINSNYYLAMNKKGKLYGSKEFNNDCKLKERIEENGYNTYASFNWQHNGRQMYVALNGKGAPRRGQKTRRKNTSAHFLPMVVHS

[6] = tested on: glycogen synthase kinase-3 (GSK3A per assay name; protocol says GSK3B); experiment: GSK3 binders on small-molecule microarrays, primary screen, biochemical, small-molecule microarray, 635 nm fluorescence, GSK3A (AID 1103); details: small-molecule microarray binding, fluorescence 635 nm; higher = more signal; note: the record names both GSK3A and GSK3B
[7] = molecular target: Epidermal growth factor receptor (Homo sapiens) (UniProt P00533); experiment: EGFR binders on small-molecule microarrays, primary screen, biochemical, small-molecule microarray, 635 nm fluorescence (AID 1104); details: EGFR binding, higher = more signal;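 note: score merges 667 nm emission intensity with spot signal to noise over triplicate slides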
Chain of Epidermal growth factor receptor (Homo sapiens) (P00533 whole entry, looked up): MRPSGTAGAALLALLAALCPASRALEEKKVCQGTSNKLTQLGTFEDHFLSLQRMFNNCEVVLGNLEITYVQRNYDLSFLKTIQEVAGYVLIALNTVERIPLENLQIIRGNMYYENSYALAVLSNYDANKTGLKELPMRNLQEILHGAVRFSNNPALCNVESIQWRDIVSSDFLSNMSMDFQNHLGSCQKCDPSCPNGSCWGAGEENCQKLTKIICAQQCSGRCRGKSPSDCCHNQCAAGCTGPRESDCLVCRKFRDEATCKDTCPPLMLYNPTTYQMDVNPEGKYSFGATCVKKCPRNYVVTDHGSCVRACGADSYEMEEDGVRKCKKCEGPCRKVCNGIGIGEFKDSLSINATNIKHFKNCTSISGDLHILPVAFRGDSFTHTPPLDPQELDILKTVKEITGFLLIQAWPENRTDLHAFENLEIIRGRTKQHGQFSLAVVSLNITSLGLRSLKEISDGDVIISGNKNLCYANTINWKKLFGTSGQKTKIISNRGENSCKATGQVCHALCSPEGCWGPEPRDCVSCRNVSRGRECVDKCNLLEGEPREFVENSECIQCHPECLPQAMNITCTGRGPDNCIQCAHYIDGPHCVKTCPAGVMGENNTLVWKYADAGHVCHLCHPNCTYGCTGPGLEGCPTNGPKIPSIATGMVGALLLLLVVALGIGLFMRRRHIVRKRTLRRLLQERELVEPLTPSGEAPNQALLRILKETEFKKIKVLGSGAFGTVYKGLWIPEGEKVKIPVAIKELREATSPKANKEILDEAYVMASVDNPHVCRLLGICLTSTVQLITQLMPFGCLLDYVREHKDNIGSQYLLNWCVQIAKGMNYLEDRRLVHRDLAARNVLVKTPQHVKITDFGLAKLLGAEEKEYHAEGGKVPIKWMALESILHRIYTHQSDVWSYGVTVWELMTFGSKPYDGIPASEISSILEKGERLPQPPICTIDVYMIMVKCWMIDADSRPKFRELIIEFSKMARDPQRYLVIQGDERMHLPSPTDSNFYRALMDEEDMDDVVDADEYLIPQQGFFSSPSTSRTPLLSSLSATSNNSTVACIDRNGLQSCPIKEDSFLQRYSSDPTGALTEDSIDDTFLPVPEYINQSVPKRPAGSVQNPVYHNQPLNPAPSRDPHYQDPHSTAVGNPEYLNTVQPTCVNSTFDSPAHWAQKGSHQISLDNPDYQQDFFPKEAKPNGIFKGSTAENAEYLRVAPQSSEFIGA

[8] = molecular target: Follistatin-related protein 3 (Homo sapiens) (UniProt O95633); experiment: FSTL3 binders on small-molecule microarrays, primary screen, biochemical, small-molecule microarray, 635 nm fluorescence (AID 1105); details: FSTL3 binding, higher = more signal;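 note: score merges emission near 667 nm and signal to noise per printed spot across three slides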
Chain of Follistatin-related protein 3 (Homo sapiens) (O95633 whole entry, looked up): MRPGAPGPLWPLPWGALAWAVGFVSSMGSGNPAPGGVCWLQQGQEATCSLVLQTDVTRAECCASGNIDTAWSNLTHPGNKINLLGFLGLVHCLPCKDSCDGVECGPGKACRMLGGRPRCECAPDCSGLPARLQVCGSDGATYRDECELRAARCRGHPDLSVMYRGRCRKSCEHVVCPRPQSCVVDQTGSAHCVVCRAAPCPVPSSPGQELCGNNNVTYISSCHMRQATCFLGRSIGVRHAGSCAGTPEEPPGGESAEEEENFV

[9] = molecular target: Dickkopf-related protein 1 (Homo sapiens) (UniProt O94907); experiment: DKK1 binders on small-molecule microarrays, primary screen, biochemical, small-molecule microarray, 635 nm fluorescence scan (AID 1106); details: DKK1 binding, higher = more signal;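 note: score merges emission near 667 nm with signal to noise over three replicate slides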
Chain of Dickkopf-related protein 1 (Homo sapiens) (O94907 whole entry, looked up): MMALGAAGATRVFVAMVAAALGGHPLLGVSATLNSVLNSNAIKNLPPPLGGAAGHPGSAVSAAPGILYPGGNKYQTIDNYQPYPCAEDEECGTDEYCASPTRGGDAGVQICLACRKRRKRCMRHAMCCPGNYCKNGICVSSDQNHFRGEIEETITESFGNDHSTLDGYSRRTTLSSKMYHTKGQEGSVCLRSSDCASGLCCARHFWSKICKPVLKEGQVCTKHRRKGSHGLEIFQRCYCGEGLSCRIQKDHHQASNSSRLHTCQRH

[10] = tested on: Inhibin beta A chain (activin A); experiment: INHBA (activin A) binders on microarrays, primary screen, biochemical, small-molecule microarray, 635 nm fluorescence scan (AID 1107); details: small-molecule microarray binding, higher = more signal;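 note: mouse activin A protein probed at 4.33 µg/mL on printed slides; score merges bound-protein fluorescence near 667 nm with spot signal-to-noise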
[11] = tested on: Human papillomavirus type 1a protein E7 (residues 44-93); experiment: HPV1a E7 fragment binders on microarrays, primary screen, biochemical, small-molecule microarray, residues 44-93, 635 nm fluorescence (AID 1108); details: small-molecule microarray binding, fluorescence 635 nm; higher = more signal;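 note: E7 fragment applied at 1 µg/mL in TBST for 1 h at 4 C; score combines spot fluorescence with its signal to noise ratio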
[12] = modulators of HCV replicon luciferase signal, primary screen, HCV replication inhibitor project, Huh7 cells, luciferase reporter (AID 1109); details: 48 h, higher = more signal;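 note: huh7 hepatoma cells harbouring a luciferase neomycin HCV replicon reporter; luciferase luminescence as measure of HCV replicon replication; test concentration not given here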
[13] = molecular target: Left-right determination factor 2 (Homo sapiens) (UniProt O00292); experiment: LEFTY2 binders on small-molecule microarrays, primary screen, biochemical, small-molecule microarray, 635 nm fluorescence scan (AID 1110); details: LEFTY2 binding, higher = more signal
Chain of Left-right determination factor 2 (Homo sapiens) (O00292 whole entry, looked up): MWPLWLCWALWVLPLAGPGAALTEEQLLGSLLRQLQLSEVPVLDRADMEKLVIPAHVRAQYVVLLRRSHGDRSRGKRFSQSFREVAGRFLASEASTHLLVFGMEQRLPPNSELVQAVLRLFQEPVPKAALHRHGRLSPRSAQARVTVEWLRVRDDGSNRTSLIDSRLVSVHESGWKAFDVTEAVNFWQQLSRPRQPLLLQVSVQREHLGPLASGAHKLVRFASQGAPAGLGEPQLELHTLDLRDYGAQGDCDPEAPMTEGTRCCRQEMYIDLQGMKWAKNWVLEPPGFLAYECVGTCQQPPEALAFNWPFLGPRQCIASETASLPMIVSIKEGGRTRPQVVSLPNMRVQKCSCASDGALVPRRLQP

[14] = molecular target: Calmodulin-1 (Homo sapiens) (UniProt P0DP23); experiment: CALM1 binders on microarrays, EGTA buffer, profiling panel, biochemical, small-molecule microarray, Cy5-labelled CALM1 (AID 1111); details: Cy5-CALM1 binding fluorescence, higher = more signal;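 note: labelled calmodulin applied in Tris saline Tween buffer holding calcium plus EGTA and DTT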
[15] = molecular target: Calmodulin-1 (Homo sapiens) (UniProt P0DP23); experiment: calcium-bound CALM1 binders on microarrays, profiling panel, artefact control for SMM control-protein annotation, biochemical, small-molecule microarray, Cy5-labelled CALM1, plus calcium (AID 1112); details: Cy5-CALM1 binding fluorescence, higher = more signal;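 note: score merges spot fluorescence with signal to noise from triplicate slides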
[16] = small-molecule microarray binders of probe aWnt5a, primary screen, biochemical, biotinylated probe, 635/667 nm fluorescence (AID 1113); details: higher = more signal;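 note: score merges 667 nm fluorescence intensity with signal-to-noise per printed feature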
[17] = small-molecule microarray binders of probe aShh, primary screen, biochemical, biotinylated probe, 635/667 nm fluorescence (AID 1114); details: higher = more signal;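 note: probe is biotin-labelled aShh protein from a stem cell growth factor screen; measures binding of labelled protein to compounds printed on the slide; score merges feature fluorescence at 667 nm with signal-to-noise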
[18] = small-molecule microarray binders of probe aNog, primary screen, biochemical, biotinylated probe, 635/667 nm fluorescence (AID 1115); details: higher = more signal;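 note: probe is biotinylated aNog protein used at 0.15 µg/mL for 1 h at 4 C; z-score combines 667 nm fluorescence of each spot with its signal to noise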
[19] = molecular target: Torsin-1A-interacting protein 1 (Homo sapiens) (UniProt Q5JTV8); experiment: LAP1 binders from COS7 cell lysate, primary screen, small-molecule microarray, 635/667 nm fluorescence (AID 1116); details: COS7-hLAP1 lysate binding, 635 nm fluorescence, higher = more signal
Chain of Torsin-1A-interacting protein 1 (Homo sapiens) (Q5JTV8 whole entry, looked up): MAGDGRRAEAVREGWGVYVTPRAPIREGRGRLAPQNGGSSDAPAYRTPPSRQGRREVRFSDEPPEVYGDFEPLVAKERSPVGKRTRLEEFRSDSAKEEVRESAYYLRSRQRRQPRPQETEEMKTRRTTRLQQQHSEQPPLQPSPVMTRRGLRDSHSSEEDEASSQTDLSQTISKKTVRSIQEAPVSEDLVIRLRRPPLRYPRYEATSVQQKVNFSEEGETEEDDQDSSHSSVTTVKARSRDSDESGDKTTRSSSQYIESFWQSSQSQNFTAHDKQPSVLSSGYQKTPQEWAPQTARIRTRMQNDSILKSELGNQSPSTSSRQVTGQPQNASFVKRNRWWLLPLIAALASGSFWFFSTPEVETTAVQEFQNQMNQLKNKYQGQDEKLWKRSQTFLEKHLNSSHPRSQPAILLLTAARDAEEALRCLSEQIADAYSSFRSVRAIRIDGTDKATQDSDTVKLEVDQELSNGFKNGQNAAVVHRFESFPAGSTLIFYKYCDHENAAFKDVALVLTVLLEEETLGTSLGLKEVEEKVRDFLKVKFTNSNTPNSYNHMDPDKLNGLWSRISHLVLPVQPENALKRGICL

[20] = molecular target: Alpha-bungarotoxin (Bungarus multicinctus) (UniProt P60615); experiment: alpha-bungarotoxin binders on microarray, profiling panel, artefact control for SMM control protein annotation, biochemical, small-molecule microarray, Alexa647 label, 635/667 nm fluorescence (AID 1117); details: alpha-BTX-A647 binding fluorescence, higher = more signal
Chain of Alpha-bungarotoxin (Bungarus multicinctus) (P60615 whole entry, looked up): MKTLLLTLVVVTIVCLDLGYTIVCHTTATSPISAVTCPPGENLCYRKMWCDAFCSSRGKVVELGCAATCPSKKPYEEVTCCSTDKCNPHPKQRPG

Row | SMILES | composite z-score [1] | composite z-score [2] | composite z-score [3] | z-score [4] | composite z-score [5] | composite z-score [6] | composite z-score [7] | composite z-score [8] | composite z-score [9] | composite z-score [10] | composite z-score [11] | z-score [12] | composite z-score [13] | composite z-score [14] | composite z-score [15] | composite z-score [16] | composite z-score [17] | composite z-score [18] | composite z-score [19] | composite z-score [20]
1 | O=C1[C@@H]2[C@@H](CC(COc3ccccc3)=C([C@H](O)CCc3ccccc3)[C@@H]2CO)C(=O)N1Cc1ccccc1 | 0.764 | -0.0833 | -0.264 | 0.187 (inactive) | 0.408 | -0.0949 | 0.256 | 0.679 | 0.286 | 0.343 | 0.778 | -2.21 | 0.399 | 0.615 | -0.346 | -0.1 | -0.0553 | -0.172 | 0.47 | 0.495
2 | COc1ccc(C(=O)Nc2cccc(CN3C(=O)[C@]4(O[C@H](CC(=O)N5Cc6ccccc6C[C@H]5CO)[C@@H]([Si](C)(C)c5ccc(OC)cc5)[C@@H]4C)c4ccccc43)c2)cc1 | 0.895 | -0.245 | -0.362 | -0.865 (inactive) | 0.946 | 0.955 | 1.24 | 1.42 | 1.34 | 1.21 | 1.23 | -3.44 | 1.05 | 0.219 | -0.763 | 0.0194 | 0.0639 | 0.0811 | 0.711 | 1.12
3 | CCCCCC1=C2CNC(Cc3ccccc3)(C(=O)OC)C=C2C(C)C1=O (stereo not given) | 0.0442 | 0.926 | 1.37 | 73.6 (active) | -0.0286 | -1.16 | -0.779 | -0.733 | -1.84 | 1.47 | 0.719 | -1.85 | -1.75 | 1.54 | 1.46 | -0.0643 | 0.45 | 1.7 | 1.64 | 0.175
4 | CC(C)(C)N1CC=CC23O[C@@H]4/C=C\CCCOC(=O)C4[C@H]2C(=O)N(CCCCCO)[C@@H]3C1=O (stereo not given in full) | 1.58 | -0.3 | 0.149 | -0.464 (inactive) | -0.943 | -0.581 | -1.43 | -1.63 | -0.473 | -1.11 | -0.267 | -0.887 | -1.48 | -0.677 | -0.893 | -0.213 | 0.074 | -0.122 | -0.286 | -0.954
5 | C=CC[C@@]1(C(=O)OC)N=C(c2ccc(OCCCO)cc2)O[C@@H]1c1ccccc1N=[N+]=[N-] | 1.5 | 0.6 | 1 | -1.61 (inactive) | 1.32 | 1.32 | 1.38 | 1.22 | 0.685 | 0.767 | 1.48 | -0.992 | 0.684 | 0.17 | -0.483 | 0.0433 | 0.313 | 0.604 | 1.66 | 1.43
6 | O=C1O[C@@H](c2ccccc2)[C@@H](c2ccccc2)N2[C@@H](c3ccc(OCCO)cc3)[C@]3(C(=O)Nc4ccc(C#CCCO)cc43)[C@@H](C(=O)O)[C@H]12 | 1.81 | 0.416 | 1.17 | 0.362 (inactive) | 1.41 | 0.746 | 0.702 | 0.988 | 0.151 | 1.34 | 1.08 | -0.22 | 0.687 | 2.03 | 0.408 | 0.663 | 0.582 | 2.45 | 1.99 | 1.95
7 | CCCC=C(CCC)[C@@H](NC(=O)c1ccc(C(F)(F)F)cc1)c1ccc(C(F)(F)F)cc1 | 0.654 | 0.73 | 1.09 | -3.17 (inactive) | 0.793 | 1.13 | -0.254 | 0.468 | -0.906 | 0.932 | 1.36 | -1.5 | -0.203 | 1.72 | 1.09 | 0.253 | 0.778 | 1.78 | 0.926 | 0.942
8 | CCOC(=O)c1cn(C[C@H](Cc2ccccc2)NC(=O)N[C@H](CO)CCc2oc(C(C)=O)c(C(=O)OC)c2C(=O)OC)nn1 | 0.559 | 0.0549 | -0.398 | -1.1 (inactive) | 1.37 | 1.28 | 0.956 | 1.49 | 1.1 | -0.0083 | 1.39 | 0.404 | 0.896 | -0.0815 | -0.471 | -0.0816 | -0.0553 | -0.158 | 0.866 | 0.491
9 | C=CCOC(=O)[C@@H]1[C@H]2C(=O)O[C@H](c3ccccc3)[C@H](c3ccccc3)N2[C@H](c2ccc(OCCOC(=O)[C@H]3C[C@H]4C(=O)N5CCC[C@H]5C(=O)N4[C@H]3c3cccc(OCCO)c3)cc2)[C@@]12C(=O)Nc1ccc(I)cc12 | 1.56 | -0.0777 | 0.0879 | 0.388 (inactive) | 1.05 | 1.24 | 1.08 | 1.42 | 1.06 | -0.0842 | 0.195 | -0.898 | 1.19 | -0.0165 | 0.0231 | -0.0566 | 0.138 | 0.373 | 1.09 | 0.659
10 | C=C(C)[C@@H]1CC=C(C(O)C2C=CC3C(=O)N(C)C(=O)C3N2Nc2ccc([N+](=O)[O-])cc2[N+](=O)[O-])CC1 (stereo not given in full) | 0.626 | 0.989 | 1.05 | 1.86 (inactive) | 0.85 | 1.28 | 0.963 | 1.04 | 0.0615 | 1.35 | 1.45 | -0.44 | 0.265 | 0.79 | 0.441 | 0.101 | 0.302 | 1.46 | 0.958 | 1.95
11 | CCCC[C@H]1C[C@@H]1[C@@H]1N(C(C)=O)[C@H](c2cccc(OC)c2)CC12CC2 | -0.497 | 0.692 | 0.878 | -1.86 (inactive) | 0.0847 | 0.114 | -0.0128 | 0 | -0.556 | 0.596 | -0.223 | -0.103 | -0.305 | 1.03 | 0.878 | -0.0276 | 0.0278 | -0.643 | 0.632 | 0.154
